Consider 29 sequences from PMC11006913.

Numbering of substitutions follows the chain as printed.

Chain of HOXA7 (P31268 116-202): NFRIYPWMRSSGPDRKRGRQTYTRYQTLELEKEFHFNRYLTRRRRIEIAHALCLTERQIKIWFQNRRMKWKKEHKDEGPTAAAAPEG

One experiment addresses T1, VENTX (Homo sapiens, UniProt O95231 78-163).
T1 sequence: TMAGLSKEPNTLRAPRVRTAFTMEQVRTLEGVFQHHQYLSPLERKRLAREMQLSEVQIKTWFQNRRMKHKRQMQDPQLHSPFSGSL
Kind of experiment: PBM; 200 nM protein, PBS. Conditions: dsDNA, one strand shown.
CTGGGGCA: the binding signal was 8.21 upbm affinity estimate (log intensity, higher = more binding, comparable within an allelic series).

For CTGCTGGC, the binding signal is 7.86 upbm affinity estimate (log intensity, higher = more binding, comparable within an allelic series).

For the next experiment, the target named is T2, SIX6 (Homo sapiens, UniProt O95475 114-200, L143V).
T2 sequence: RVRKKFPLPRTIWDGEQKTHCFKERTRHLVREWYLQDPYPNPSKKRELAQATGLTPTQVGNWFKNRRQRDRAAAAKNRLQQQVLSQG
The experiment is described as follows: PBM; 200 nM protein, PBS. Particulars: dsDNA, one strand shown.
Consider CACGCCCC, for which the binding signal was 8.92 upbm affinity estimate (log intensity, higher = more binding, comparable within an allelic series).

For the sequence AGGTGCCC, the binding signal is 8.83 upbm affinity estimate (log intensity, higher = more binding, comparable within an allelic series).

Take CCGTCGCC: the binding signal is 8.91 upbm affinity estimate (log intensity, higher = more binding, comparable within an allelic series).

Turning to GCAGCTGC, the binding signal was 9.05 upbm affinity estimate (log intensity, higher = more binding, comparable within an allelic series).

For CCCTGATC, the binding signal was 9.63 upbm affinity estimate (log intensity, higher = more binding, comparable within an allelic series).

Regarding CCAGGGGC, the binding signal was 8.71 upbm affinity estimate (log intensity, higher = more binding, comparable within an allelic series).

As for AGACTATC, the binding signal was 9.83 upbm affinity estimate (log intensity, higher = more binding, comparable within an allelic series).

GGGGCCCC: the binding signal was 8.85 upbm affinity estimate (log intensity, higher = more binding, comparable within an allelic series).

Take CGCACCGC: the binding signal is 8.89 upbm affinity estimate (log intensity, higher = more binding, comparable within an allelic series).

In the case of ACGCAACG, the binding signal was 9.09 upbm affinity estimate (log intensity, higher = more binding, comparable within an allelic series).

In the case of CTGCTGGC, the binding signal is 8.74 upbm affinity estimate (log intensity, higher = more binding, comparable within an allelic series).

Another experiment concerns the target HOXA7 (Homo sapiens, UniProt P31268 116-202). The experiment is described as follows: PBM; 200 nM protein, PBS. Particulars: dsDNA, one strand shown.
Turning to ATATTAAT, the binding signal was 11.2 upbm affinity estimate (log intensity, higher = more binding, comparable within an allelic series).

On to ATTTATGG, for which the binding signal is 10.6 upbm affinity estimate (log intensity, higher = more binding, comparable within an allelic series).

As to TGCGATAA, the binding signal is 9.91 upbm affinity estimate (log intensity, higher = more binding, comparable within an allelic series).

The target of the next experiment is HOXC10 (Homo sapiens, UniProt Q9NYD6 254-340). Kind of experiment: PBM; 200 nM protein, PBS. Conditions: dsDNA, one strand shown.
Chain of HOXC10 (Q9NYD6 254-340): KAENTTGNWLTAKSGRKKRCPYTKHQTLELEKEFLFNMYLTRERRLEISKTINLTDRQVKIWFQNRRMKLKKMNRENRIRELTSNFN
Consider GCCCGGGC, for which the binding signal was 9.84 upbm affinity estimate (log intensity, higher = more binding, comparable within an allelic series).

ATTTATGG: the binding signal is 12.5 upbm affinity estimate (log intensity, higher = more binding, comparable within an allelic series).

Regarding CTGCTGGC, the binding signal is 9.92 upbm affinity estimate (log intensity, higher = more binding, comparable within an allelic series).

For another experiment, the target named is ALX4 (Homo sapiens, UniProt Q9H161 200-286). Kind of experiment: PBM; 200 nM protein, PBS. Particulars: dsDNA, one strand shown.
Chain of ALX4 (Q9H161 200-286): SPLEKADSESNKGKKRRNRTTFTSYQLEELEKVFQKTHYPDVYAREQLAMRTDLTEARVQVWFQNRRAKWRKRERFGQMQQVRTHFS
As to GCAGCTGC, the binding signal was 7.95 upbm affinity estimate (log intensity, higher = more binding, comparable within an allelic series).

For the sequence AGGGGACC, the binding signal was 8.18 upbm affinity estimate (log intensity, higher = more binding, comparable within an allelic series).

Consider GGGGCCCC, for which the binding signal was 8.29 upbm affinity estimate (log intensity, higher = more binding, comparable within an allelic series).

For CGCACCGC, the binding signal is 8.06 upbm affinity estimate (log intensity, higher = more binding, comparable within an allelic series).

Another experiment addresses T3, SIX6 (Homo sapiens, UniProt O95475 114-200, H141N).
T3 sequence: T2 sequence with H28N, V30L
The experiment is described as follows: PBM; 200 nM protein, PBS. Particulars: dsDNA, one strand shown.
Turning to CACGCCCC, the binding signal was 9.05 upbm affinity estimate (log intensity, higher = more binding, comparable within an allelic series).

Consider AGGTGCCC, for which the binding signal is 8.91 upbm affinity estimate (log intensity, higher = more binding, comparable within an allelic series).

As for CCGTCGCC, the binding signal is 8.81 upbm affinity estimate (log intensity, higher = more binding, comparable within an allelic series).

Consider GCAGCTGC, for which the binding signal is 9.04 upbm affinity estimate (log intensity, higher = more binding, comparable within an allelic series).

Turning to CCCTGATC, the binding signal is 10.2 upbm affinity estimate (log intensity, higher = more binding, comparable within an allelic series).

For the sequence CCAGGGGC, the binding signal was 8.85 upbm affinity estimate (log intensity, higher = more binding, comparable within an allelic series).

For AGACTATC, the binding signal was 10.2 upbm affinity estimate (log intensity, higher = more binding, comparable within an allelic series).

As to GGGGCCCC, the binding signal is 9 upbm affinity estimate (log intensity, higher = more binding, comparable within an allelic series).

In the case of CGCACCGC, the binding signal is 8.95 upbm affinity estimate (log intensity, higher = more binding, comparable within an allelic series).

For ACGCAACG, the binding signal is 9.09 upbm affinity estimate (log intensity, higher = more binding, comparable within an allelic series).

Regarding CTGCTGGC, the binding signal was 8.87 upbm affinity estimate (log intensity, higher = more binding, comparable within an allelic series).

For a further experiment, the target named is T4, SIX6 (Homo sapiens, UniProt O95475 114-200, T165P).
T4 sequence: T2 sequence with V30L, T52P
The experiment is described as follows: PBM; 200 nM protein, PBS. Conditions: dsDNA, one strand shown.
Regarding CACGCCCC, the binding signal is 8.95 upbm affinity estimate (log intensity, higher = more binding, comparable within an allelic series).

As for AGGTGCCC, the binding signal is 8.95 upbm affinity estimate (log intensity, higher = more binding, comparable within an allelic series).

As to CCGTCGCC, the binding signal is 9.06 upbm affinity estimate (log intensity, higher = more binding, comparable within an allelic series).

With GCAGCTGC, the binding signal is 9.02 upbm affinity estimate (log intensity, higher = more binding, comparable within an allelic series).

Turning to CCCTGATC, the binding signal is 9.31 upbm affinity estimate (log intensity, higher = more binding, comparable within an allelic series).

On to CCAGGGGC, for which the binding signal was 8.79 upbm affinity estimate (log intensity, higher = more binding, comparable within an allelic series).

Consider AGACTATC, for which the binding signal is 9.59 upbm affinity estimate (log intensity, higher = more binding, comparable within an allelic series).

GGGGCCCC: the binding signal was 8.87 upbm affinity estimate (log intensity, higher = more binding, comparable within an allelic series).

As to CGCACCGC, the binding signal was 8.88 upbm affinity estimate (log intensity, higher = more binding, comparable within an allelic series).

On to ACGCAACG, for which the binding signal was 9.22 upbm affinity estimate (log intensity, higher = more binding, comparable within an allelic series).

CTGCTGGC: the binding signal is 8.81 upbm affinity estimate (log intensity, higher = more binding, comparable within an allelic series).

The target in another experiment is T5, VENTX (Homo sapiens, UniProt O95231 78-163, Y115F).
T5 sequence: T1 sequence with Y38F
The experiment is described as follows: PBM; 200 nM protein, PBS. Particulars: dsDNA, one strand shown.
With CCCGACCC, the binding signal is 8.09 upbm affinity estimate (log intensity, higher = more binding, comparable within an allelic series).

For the sequence ACAGATTA, the binding signal was 10.5 upbm affinity estimate (log intensity, higher = more binding, comparable within an allelic series).

Take AGATTAGC: the binding signal was 10.4 upbm affinity estimate (log intensity, higher = more binding, comparable within an allelic series).

Consider CAGATTAG, for which the binding signal is 10.7 upbm affinity estimate (log intensity, higher = more binding, comparable within an allelic series).

As for GGATTACA, the binding signal was 9.18 upbm affinity estimate (log intensity, higher = more binding, comparable within an allelic series).

For GAGGTACC, the binding signal was 8.14 upbm affinity estimate (log intensity, higher = more binding, comparable within an allelic series).

For the sequence GATTAATA, the binding signal is 11 upbm affinity estimate (log intensity, higher = more binding, comparable within an allelic series).

With ATAATCTG, the binding signal was 10.1 upbm affinity estimate (log intensity, higher = more binding, comparable within an allelic series).

Consider CAGATTAA, for which the binding signal was 10.7 upbm affinity estimate (log intensity, higher = more binding, comparable within an allelic series).

In the case of GCAGATTA, the binding signal was 10.4 upbm affinity estimate (log intensity, higher = more binding, comparable within an allelic series).

Consider CCCCTGGA, for which the binding signal was 8.01 upbm affinity estimate (log intensity, higher = more binding, comparable within an allelic series).

Turning to ACTAATCG, the binding signal is 11.5 upbm affinity estimate (log intensity, higher = more binding, comparable within an allelic series).

As to CTGGGGCA, the binding signal was 8.17 upbm affinity estimate (log intensity, higher = more binding, comparable within an allelic series).

For the sequence CTGCTGGC, the binding signal was 7.71 upbm affinity estimate (log intensity, higher = more binding, comparable within an allelic series).

Another experiment concerns the target T6, SIX6 (Homo sapiens, UniProt O95475 114-200, L167M).
T6 sequence: T2 sequence with V30L, L54M
The experiment is described as follows: PBM; 200 nM protein, PBS. Particulars: dsDNA, one strand shown.
For the sequence CACGCCCC, the binding signal is 8.99 upbm affinity estimate (log intensity, higher = more binding, comparable within an allelic series).

AGGTGCCC: the binding signal was 8.85 upbm affinity estimate (log intensity, higher = more binding, comparable within an allelic series).

As to CCGTCGCC, the binding signal was 8.97 upbm affinity estimate (log intensity, higher = more binding, comparable within an allelic series).

For GCAGCTGC, the binding signal is 9.06 upbm affinity estimate (log intensity, higher = more binding, comparable within an allelic series).

Consider CCAGGGGC, for which the binding signal was 8.77 upbm affinity estimate (log intensity, higher = more binding, comparable within an allelic series).

AGACTATC: the binding signal was 9.99 upbm affinity estimate (log intensity, higher = more binding, comparable within an allelic series).

Take GGGGCCCC: the binding signal was 8.88 upbm affinity estimate (log intensity, higher = more binding, comparable within an allelic series).

For CGCACCGC, the binding signal was 8.89 upbm affinity estimate (log intensity, higher = more binding, comparable within an allelic series).

ACGCAACG: the binding signal was 9.12 upbm affinity estimate (log intensity, higher = more binding, comparable within an allelic series).

For CTGCTGGC, the binding signal was 8.92 upbm affinity estimate (log intensity, higher = more binding, comparable within an allelic series).

Another experiment deals with T7, SIX6 (Homo sapiens, UniProt O95475 114-200, L143M).
T7 sequence: T2 sequence with V30M
Kind of experiment: PBM; 200 nM protein, PBS. Particulars: dsDNA, one strand shown.
CACGCCCC: the binding signal was 9.02 upbm affinity estimate (log intensity, higher = more binding, comparable within an allelic series).

For the sequence AGGTGCCC, the binding signal was 8.84 upbm affinity estimate (log intensity, higher = more binding, comparable within an allelic series).

As to CCGTCGCC, the binding signal is 8.82 upbm affinity estimate (log intensity, higher = more binding, comparable within an allelic series).

With GCAGCTGC, the binding signal was 9.14 upbm affinity estimate (log intensity, higher = more binding, comparable within an allelic series).

For CCAGGGGC, the binding signal is 8.78 upbm affinity estimate (log intensity, higher = more binding, comparable within an allelic series).

Consider AGACTATC, for which the binding signal is 10.2 upbm affinity estimate (log intensity, higher = more binding, comparable within an allelic series).

GGGGCCCC: the binding signal is 8.91 upbm affinity estimate (log intensity, higher = more binding, comparable within an allelic series).

As to CGCACCGC, the binding signal was 8.96 upbm affinity estimate (log intensity, higher = more binding, comparable within an allelic series).

For the sequence ACGCAACG, the binding signal is 9.21 upbm affinity estimate (log intensity, higher = more binding, comparable within an allelic series).

Turning to CTGCTGGC, the binding signal is 8.85 upbm affinity estimate (log intensity, higher = more binding, comparable within an allelic series).

A further experiment has as its target T8, SIX6 (Homo sapiens, UniProt O95475 114-200, L143I).
T8 sequence: T2 sequence with V30I
Kind of experiment: PBM; 200 nM protein, PBS. Conditions: dsDNA, one strand shown.
For the sequence CACGCCCC, the binding signal is 8.94 upbm affinity estimate (log intensity, higher = more binding, comparable within an allelic series).

As for AGGTGCCC, the binding signal is 8.86 upbm affinity estimate (log intensity, higher = more binding, comparable within an allelic series).

With CCGTCGCC, the binding signal is 8.94 upbm affinity estimate (log intensity, higher = more binding, comparable within an allelic series).

For the sequence GCAGCTGC, the binding signal was 9.05 upbm affinity estimate (log intensity, higher = more binding, comparable within an allelic series).

On to CCCTGATC, for which the binding signal is 9.69 upbm affinity estimate (log intensity, higher = more binding, comparable within an allelic series).

Regarding CCAGGGGC, the binding signal is 8.85 upbm affinity estimate (log intensity, higher = more binding, comparable within an allelic series).

Take GGGGCCCC: the binding signal was 8.93 upbm affinity estimate (log intensity, higher = more binding, comparable within an allelic series).

With CGCACCGC, the binding signal is 9 upbm affinity estimate (log intensity, higher = more binding, comparable within an allelic series).

On to ACGCAACG, for which the binding signal was 9.08 upbm affinity estimate (log intensity, higher = more binding, comparable within an allelic series).

For CTGCTGGC, the binding signal was 8.83 upbm affinity estimate (log intensity, higher = more binding, comparable within an allelic series).
